# Assay results: the OligoGym collection
# Molecular target: SHROOM4
# Test: pooled miR-30 sensor sort-seq; sequence = guide strand
# Settings: shRNA
# Note: reference of the scale not given here.
row,Sequence,sensor-assay potency score (higher = more potent)
1,TATCAGTACCAACTTCTCCTGG,-0.376
2,TAGCTTGACAAGTCCAGTGCTG,-0.0975
3,TTATTCGTCCCTCTAAGCCTGT,-0.267
4,TTTCTGAACTGAAATACTGGGG,-0.0667
5,TTTCATCTTGACAAAGTGCTGG,0.237
6,TTGAAGAACAGTCCGTGGCTTG,-0.301
7,TTGAAGAGCTTGTCTCTGGGGC,0.543
8,TAGTGGTTGAAGAACAGTCCGT,-0.287
9,TTGCTTGCAAAACATTCTGAGT,-1.21
10,TAGAGCTCCTTGAACACTGCAG,0.417
11,TTTGCTTGCAAAACATTCTGAG,0.464
12,TTCATCTTGACAAAGTGCTGGT,0.618

# Molecular target: SIAE
# Test: as above
# Settings: shRNA
row,Sequence,sensor-assay potency score (higher = more potent)
1,TTGATGTATGAAGCAAAGCGAA,-1.38
2,TAACACAGTCATCTGCATGTTA,-0.177
3,TATCTGTAACACAGTCATCTGC,-0.344
